# Test results reported in PubChem BioAssay.
# Activity calls are given as the source filed them.
# Test system: not listed separately
# Test: budding yeast growth modifiers under rapamycin – strain BY4716, OD600, 96 h, primary screen (AID 1091); also: test concentration not given here
# Settings: S. cerevisiae BY4716 + rapamycin, higher = more signal, called active from +8 up or from −8 down
row,Structure (SMILES),z-score
1,C=C[C@H](C)[C@@H](O)c1ccc(O)c2ccccc12,4.25 (inactive)
2,O=C1O[C@H](c2ccccc2)[C@H](c2ccccc2)N2[C@H]1[C@@H](C(=O)O)[C@]1(C(=O)Nc3ccc(C#CC4(O)CCCCCC4)cc31)[C@H]2c1ccc(OCCO)cc1,0.124 (inactive)
3,CC(=CC1CCCCC1)[C@@H](NC(=O)c1ccc(C(F)(F)F)cc1)c1ccc(-c2ccccc2)cc1,-0.938 (inactive)
4,CN1C(=O)C2C(C1=O)C1C=C(CCCO)C2C(c2cccs2)N1C (configuration not stated),-0.113 (inactive)
5,CC(C)NC(=O)[C@@]1(Cc2ccccc2I)c2ccccc2C(=O)N(Cc2ccccc2)[C@H]1c1ccc(CO)cc1,-0.291 (inactive)
6,C=C(COC)C(=O)CC[C@H](OC(C)=O)c1cccc(OCCO)c1,-0.0523 (inactive)
7,[N-]=[N+]=NCc1ccccc1[C@H]1OC(c2ccc(OCCCO)cc2)=N[C@@]1(CCS(=O)(=O)c1ccccc1)C(=O)N1CCOCC1,2.23 (inactive)
8,COC(=O)[C@@]1(Cc2ccc(OC)cc2)[C@H]2c3cc(C(=O)N4CCCC4)n(CCc4c[nH]c5cc(F)ccc45)c3C[C@H]2CN1C(=O)c1ccccc1,1.75 (inactive)
9,CC(C)CNC(=O)[C@@H]1c2ccccc2C(=O)N(Cc2cc(C(F)(F)F)cc(C(F)(F)F)c2)[C@H]1c1ccc(CO)cc1,-0.706 (inactive)
10,[N-]=[N+]=NCc1ccccc1[C@@H]1OC(c2ccc(OCCCO)cc2)=N[C@]1(Cc1ccccc1)C(=O)N1CCCCC1,1.66 (inactive)
11,CC(=O)C1=CCC(c2ccccc2)N(S(=O)(=O)c2ccc(C)cc2)C1 (configuration not stated),4.92 (inactive)

# Target: Torsin-1A-interacting protein 2 (Homo sapiens) (UniProt Q8NFQ8)
# Test: small molecules binding lysate-expressed LULL1 – cell lysate, human LULL1 lysate, 635/667 nm fluorescence, primary screen (AID 1092);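 also: probe is lysate of COS7 cells overexpressing human LULL1; score merges per-feature 667 nm fluorescence with signal-to-noise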
# Settings: small-molecule microarray, hLULL1 lysate binding, 635 nm fluorescence; higher = more signal
# Torsin-1A-interacting protein 2 (Homo sapiens), sequence (Q8NFQ8 whole entry, looked up): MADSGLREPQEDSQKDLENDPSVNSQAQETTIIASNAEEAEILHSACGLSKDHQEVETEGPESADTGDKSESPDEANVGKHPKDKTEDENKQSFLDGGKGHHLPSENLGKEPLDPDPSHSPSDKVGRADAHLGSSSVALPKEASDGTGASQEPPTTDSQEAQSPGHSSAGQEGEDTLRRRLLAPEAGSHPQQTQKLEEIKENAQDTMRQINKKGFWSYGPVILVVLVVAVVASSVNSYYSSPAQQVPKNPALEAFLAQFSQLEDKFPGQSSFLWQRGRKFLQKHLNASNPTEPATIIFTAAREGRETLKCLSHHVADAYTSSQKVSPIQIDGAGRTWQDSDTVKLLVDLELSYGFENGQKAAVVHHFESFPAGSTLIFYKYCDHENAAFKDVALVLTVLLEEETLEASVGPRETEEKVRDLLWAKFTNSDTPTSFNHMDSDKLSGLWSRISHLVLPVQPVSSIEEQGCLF
row,Structure (SMILES),composite z-score
1,C=CCOC(=O)[C@H]1[C@@H]2C(=O)O[C@@H](c3ccccc3)[C@@H](c3ccccc3)N2[C@@H](c2ccc(OCCOC(=O)[C@@H]3C[C@@H]4C(=O)N5CCC[C@H]5C(=O)N4[C@@H]3c3ccc(O)cc3)cc2)[C@]12C(=O)Nc1ccccc12,2.63
2,CC(C)OC(=O)CC(=O)CC(O)c1ccc(C#N)cc1 (configuration not stated),1.85
3,O=C(OCCF)C1=CCC(c2cccc(Cl)c2)O1 (configuration not stated),0.856
4,[N-]=[N+]=NCc1ccccc1[C@@H]1OC(c2ccc(OCCCO)cc2)=N[C@]1(Cc1ccccc1N=[N+]=[N-])C(=O)NCc1ccccc1,2.45
5,COc1ccc(C(O)C2C=CC3C(=O)N(c4ccccc4)C(=O)C3N2Nc2ccc([N+](=O)[O-])cc2)cc1OCc1ccccc1 (configuration not stated),2.72
6,Cc1ccccc1C(O)C1C=CC2C(=O)N(C)C(=O)C2N1N1CCCCC1 (configuration not stated),3.18
7,COCCOC(=O)N1C(=O)[C@@]2(c3cc(C#CCNC(N)=O)ccc31)[C@H](c1ccccc1OCCO)N1[C@H](c3ccccc3)[C@H](c3ccccc3)OC(=O)[C@H]1[C@@H]2C(N)=O,-0.0889
8,O=C1C2C=CC(C(O)c3cccs3)N(Nc3ccccc3F)C2C(=O)N1c1ccccc1 (configuration not stated),3.17
9,COC(=O)C1=CC(CCCO)=CC(C2CC2)N(Cc2sc3ccccc3c2Cl)C=C1C(=O)OC (configuration not stated),3.36
10,COCCOC(=O)N1C(=O)[C@@]2(c3cc(C#Cc4ccc(OC)cc4)ccc31)[C@H](C(=O)N1CCN(c3ncccn3)CC1)[C@H]1C(=O)O[C@H](c3ccccc3)[C@H](c3ccccc3)N1[C@@H]2c1ccc(O)cc1,0.78
11,CN(C)C(=O)[C@]1(CCC(=O)OC(C)(C)C)N=C(c2ccc(OCCCO)cc2)O[C@@H]1c1ccccc1N=[N+]=[N-],3.78
12,C=CCC(OC(C)=O)[C@@H]1[C@@H](N(Cc2cc3ccccc3o2)C(=O)c2ccc(C)cc2)c2cc(OCCCO)ccc2N1C(=O)c1ccc2ccccc2c1 (some centres not stated),0.346
13,COC(=O)[C@@]1(Cc2ccc(OC)cc2)[C@H]2c3cc(C(=O)N4CCCC4)n(Cc4ccccn4)c3C[C@H]2CN1C(=O)c1ccccc1,3.86
14,Cc1ccc(S[C@]2(C(=O)NCc3ccccc3)CC(=O)N(Cc3ccccc3Cl)[C@@H]2c2ccc(CO)cc2I)cc1,1.65
15,COc1ccc([Si](C)(C)[C@@H]2[C@@H](CCn3cc([C@H](O)c4ccccc4)nn3)O[C@]3(C(=O)N(Cc4cccc(N5CCOC5=O)c4)c4ccccc43)[C@H]2C)cc1,0.697
16,CCN(CC)c1ccc(N2CC=CC34O[C@@H]5/C=C\CCCOC(=O)C5[C@H]3C(=O)N(C(CO)C(C)C)[C@@H]4C2=O)cc1 (some centres not stated),2.03
17,Cc1ccc(S[C@]2(C(=O)NC3CC3)CC(=O)N(Cc3ccccc3)[C@@H]2c2ccc(CO)cc2)cc1,2.08
18,O=C1OCCC/C=C\[C@H]2OC34C=CCN(Cn5nnc6ccccc65)C(=O)[C@H]3N(CCCCCO)C(=O)[C@@H]4C12 (some centres not stated),1.04

row,Structure (SMILES),composite z-score
1,CCN(CC)c1ccc(N2CC=CC34O[C@@H]5C=CCCOC(=O)C5[C@H]3C(=O)N(CCCCCO)[C@@H]4C2=O)cc1 (some centres not stated),0.965
2,O=C1O[C@@H](c2ccccc2)[C@@H](c2ccccc2)N2[C@@H](c3ccccc3OCCO)[C@]3(C(=O)Nc4ccc(C#CC5(O)CCCCCC5)cc43)[C@@H](C(=O)Nc3nc4ccccc4s3)[C@H]12,2.19
3,CCOC(=O)C1=C[C@@H](C(C)C)N(S(=O)(=O)c2ccc(C)cc2)[C@H]1c1ccc(C(C)C)cc1,3.02
4,C=CCC(OC(C)=O)[C@@H]1[C@@H](N(Cc2cccc3ccccc23)C(=O)c2cccc3ccccc23)c2cc(OCCCO)ccc2N1C(=O)c1ccc2ccccc2n1 (some centres not stated),0.681
5,[N-]=[N+]=NCc1ccccc1C[C@]1(C(=O)NCCN2CCOCC2)N=C(c2ccc(OCCCO)cc2)O[C@H]1c1ccccc1N=[N+]=[N-],2.73
6,CC1=C2[C@@H](CCc3ccccc3)OB(O)C[C@@H]2n2c(=O)n(-c3ccccc3)c(=O)n2C1,0.902
7,COc1cc2c(cc1OC)CN(C(=O)[C@@H]1[C@H]3C(=O)O[C@H](c4ccccc4)[C@H](c4ccccc4)N3[C@H](c3ccccc3OCCO)[C@@]13C(=O)Nc1ccc(C#CCNC(N)=O)cc13)CC2,2.61
8,C=C[C@H](C)[C@@H](O)c1ccc(O)c2ccccc12,0.853
9,O=C1O[C@H](c2ccccc2)[C@H](c2ccccc2)N2[C@H]1[C@@H](C(=O)O)[C@]1(C(=O)Nc3ccc(C#CC4(O)CCCCCC4)cc31)[C@H]2c1ccc(OCCO)cc1,3.58
10,CC(=CC1CCCCC1)[C@@H](NC(=O)c1ccc(C(F)(F)F)cc1)c1ccc(-c2ccccc2)cc1,-0.192
11,CN1C(=O)C2C(C1=O)C1C=C(CCCO)C2C(c2cccs2)N1C (configuration not stated),2.69
12,CC(C)NC(=O)[C@@]1(Cc2ccccc2I)c2ccccc2C(=O)N(Cc2ccccc2)[C@H]1c1ccc(CO)cc1,2.91
13,C=C(COC)C(=O)CC[C@H](OC(C)=O)c1cccc(OCCO)c1,0.118
14,[N-]=[N+]=NCc1ccccc1[C@H]1OC(c2ccc(OCCCO)cc2)=N[C@@]1(CCS(=O)(=O)c1ccccc1)C(=O)N1CCOCC1,3.65
15,COC(=O)[C@@]1(Cc2ccc(OC)cc2)[C@H]2c3cc(C(=O)N4CCCC4)n(CCc4c[nH]c5cc(F)ccc45)c3C[C@H]2CN1C(=O)c1ccccc1,3.54
16,CC(C)CNC(=O)[C@@H]1c2ccccc2C(=O)N(Cc2cc(C(F)(F)F)cc(C(F)(F)F)c2)[C@H]1c1ccc(CO)cc1,0.557
17,[N-]=[N+]=NCc1ccccc1[C@@H]1OC(c2ccc(OCCCO)cc2)=N[C@]1(Cc1ccccc1)C(=O)N1CCCCC1,2.74
18,CC(=O)C1=CCC(c2ccccc2)N(S(=O)(=O)c2ccc(C)cc2)C1 (configuration not stated),2.6
